Results taken from PubChem BioAssay (EPA / NIEHS).
Active and inactive are the calls of the source. The calls were made as follows: active = hit-call score of the fitted dose curve at least 0.9, where 1 is the maximum; inactive = score below 0.9.

Columns and labels:
[1] = read-out: Transforming growth factor beta 1 (TGFb1), TGFB1 (gene 7040); experiment: BSK_BE3C_TGFb1: BioMAP Diversity Plus: BE3C Assay for Transforming growth factor beta 1 (TGFb1) Biomarker Activity (AID 2283036); conditions: primary human bronchial epithelial cells; actives raise or lower the signal
Summary of the method: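 ELISA readout of TGF-b1 from human lung bronchial epithelial primary cells, taken 24 h post-treatment. Gain or loss of signal fitted relative to DMSO baseline, with parallel SRB staining for overt cytotoxicity.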

[2] = read-out: Plasminogen activator inhibitor-1 (PAI1), SERPINE1 (gene 5054); experiment: BSK_BE3C_PAI1: BioMAP Diversity Plus: BE3C Assay for Plasminogen activator inhibitor-1 (PAI1) Biomarker Activity (AID 2283037); conditions: primary human bronchial epithelial cells; actives raise or lower the signal
Summary of the method: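 PAI-1 was measured by ELISA in human primary bronchial epithelial cultures 24 h after chemical dosing, with cytotoxicity checked by SRB total-protein staining in parallel cultures. Activity was fitted in both directions relative to DMSO.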

[3] = read-out: urokinase plasminogen activator (uPA), PLAU (gene 5328); experiment: BSK_BE3C_uPA: BioMAP Diversity Plus: BE3C Assay for urokinase plasminogen activator (uPA) Biomarker Activity (AID 2283038); conditions: primary human bronchial epithelial cells; actives raise or lower the signal
Summary of the method: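 Measured by ELISA: uPA from human primary bronchial epithelial cells 24 h after chemical treatment. Values derive from bidirectional curve fitting with DMSO serving as negative control. Total protein by SRB staining in parallel wells flagged overt cytotoxicity.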

[4] = read-out: Urokinase-type plasminogen activator receptor (uPAR), PLAUR (gene 5329); experiment: BSK_BE3C_uPAR: BioMAP Diversity Plus: BE3C Assay for Urokinase-type plasminogen activator receptor (uPAR) Biomarker Activity (AID 2283039); conditions: primary human bronchial epithelial cells; actives raise or lower the signal
Summary of the method: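 uPAR levels were measured by ELISA after 24 h compound treatment of primary human bronchial epithelial cells, fitted in both directions relative to DMSO. Parallel SRB staining served as the cytotoxicity read-out.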

[5] = read-out: Interleukin-6 (IL6), IL6 (gene 3569); experiment: BSK_CASM3C_IL6: BioMAP Diversity Plus: CASM3C Assay for Interleukin-6 (IL6) Biomarker Activity for (AID 2283040); conditions: primary human coronary artery smooth muscle cells; actives raise or lower the signal
[6] = read-out: Tissue plasminogen activator (tPA), PLAT (gene 5327); experiment: BSK_BE3C_tPA: BioMAP Diversity Plus: BE3C Assay for Tissue plasminogen activator (tPA) Biomarker Activity (AID 2283041); conditions: primary human bronchial epithelial cells; actives raise or lower the signal
Summary of the method: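 tPA measured by ELISA 24 h after dosing human primary bronchial epithelial cells (BE3C system). Changes in either direction were fitted against DMSO. Parallel cultures were stained with SRB to flag overt cytotoxicity.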

[7] = read-out: Interleukin-8 (IL8), CXCL8 (gene 3576); experiment: BSK_CASM3C_IL8: BioMAP Diversity Plus: CASM3C Assay for Interleukin-8 (IL8) Biomarker Activity (AID 2283042); conditions: primary human coronary artery smooth muscle cells; actives raise or lower the signal;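 also: IL-8 protein level quantified by ELISA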
[8] = read-out: Human Leukocyte Antigen - DR isotype (HLADR), HLA-DRA (gene 3122); experiment: BSK_CASM3C_HLADR: BioMAP Diversity Plus: CASM3C Assay for Human Leukocyte Antigen - DR isotype (HLADR) Biomarker Activity (AID 2283043); conditions: primary human coronary artery smooth muscle cells; actives raise or lower the signal;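 also: cell-surface HLA-DR protein level quantified by ELISA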
[9] = read-out: Macrophage colony-stimulating factor (MCSF), CSF1 (gene 1435); experiment: BSK_CASM3C_MCSF: BioMAP Diversity Plus: CASM3C Assay for Macrophage colony-stimulating factor (MCSF) Biomarker Activity (AID 2283044); conditions: primary human coronary artery smooth muscle cells; actives raise or lower the signal;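 also: M-CSF protein amount quantified by ELISA after 24 h exposure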
[10] = read-out: Low-density lipoprotein receptor (LDLR), LDLR (gene 3949); experiment: BSK_CASM3C_LDLR: BioMAP Diversity Plus: CASM3C Assay for Low-density lipoprotein receptor (LDLR) Biomarker Activity (AID 2283045); conditions: primary human coronary artery smooth muscle cells; actives raise or lower the signal;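 also: LDLR protein level on the cell surface quantified by ELISA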

Measured: AC50

CCCCCCCCCCCCCCCO
active: [10] 31.9 µM
inactive: all other assays above

Fc1ccccc1[C@@H](F)COC1CCC(Nc2ncnc3[nH]ncc23)CC1 (stereo not given in full)
active: [8] 6.88 µM
inactive: all other assays above

CCCCC(CC)COC(=O)c1ccc(C(=O)OCC(CC)CCCC)cc1 (stereo not given)
inactive: all assays above

Nc1cccc(N)c1
inactive: all assays above

CCOC(=O)CC(CC(=O)OCC)(OC(C)=O)C(=O)OCC
inactive: all assays above

Cc1ccc(S(=O)(=O)O)cc1C
inactive: all assays above

COc1cccc(-c2ccc(/C=C\CN3CCCCCC3)cc2Cl)c1
active: [1] 25.8 µM | [3] 23.6 µM | [4] 25.2 µM | [6] 29.2 µM | [8] 29.5 µM | [9] 29.4 µM | [10] 4.74 µM
inactive: [2] | [5] | [7]

CC(C)=CCC/C(C)=C\CO
inactive: all assays above

C1=CCCC=CCCC=CCC1
inactive: all assays above

COC(=O)c1ccccc1O
inactive: all assays above

CCCC(=O)OCC
inactive: all assays above

O=P(OC(CCl)CCl)(OC(CCl)CCl)OC(CCl)CCl
inactive: all assays above

Cc1[nH]cnc1C[C@H]1CCc2c(C)c3ccccc3n2C1=O
active: [4] 24.1 µM | [10] 18.5 µM
inactive: all other assays above

Cc1c(-c2cccnc2)c2ccccc2n1CCCCC(=O)O
active: [8] 3.97 µM
inactive: all other assays above

CC[C@H]1OC(=O)[C@H](C)[C@@H](O[C@H]2C[C@@](C)(OC)[C@@H](O)[C@H](C)O2)[C@H](C)[C@@H](O[C@@H]2O[C@H](C)C[C@H](N(C)C)[C@H]2O)[C@](C)(O)C[C@@H](C)C(=O)[C@H](C)[C@@H](O)[C@]1(C)O
inactive: all assays above

CCOc1cccc(-n2cc(C(=O)N3CCN(c4cc(C(=O)O)c5ccccc5c4)CC3)nc2-c2ccc(C)cc2)c1
active: [1] 27.4 µM | [2] 19.2 µM | [3] 16.8 µM | [4] 15.7 µM | [5] 30.3 µM | [6] 9.89 µM | [8] 27 µM | [9] 19.2 µM
inactive: [7] | [10]

COC(=O)CC(=O)OC
inactive: all assays above

O=C1OC(=O)C2C3C=CC(C3)C12 (stereo not given)
inactive: all assays above

CCOC(=O)c1ccc(C2CCC(NC[C@H](O)COc3ccc(O)c(NS(C)(=O)=O)c3)CC2)cc1 (stereo not given in full)
active: [3] 14.9 µM | [8] 30.8 µM | [9] 24.2 µM | [10] 11.2 µM
inactive: all other assays above

Cc1ccc(C)c(O)c1
inactive: all assays above

Cc1ccc(N)cc1O
inactive: all assays above
